The results in this text go back to PubChem BioAssay.

Calls of active or inactive are those of the source.

Assay [1] in a line: optical density shifts of acrAB sulA E. coli – strain DRC41, OD650, 48 h, E. coli filamentation inducer project, primary screen (AID 1152).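 Also: E. coli MC1000 strain DRC41 lacking acrAB efflux pump and sulA.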 The settings on record: higher = more signal, called active from +8 up or from −8 down.
Assay [2] can be described thus: probe aLefty1 binding on compound microarray – biochemical, small-molecule microarray, 635/667 nm fluorescence, primary screen (AID 1153).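 Also: score merges spot fluorescence with signal-to-noise ratio from the scanned slide images.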 The settings on record: higher = more signal.
A short description of assay [3]: plasmodial surface anion channel blockers, osmotic lysis – cell-based, P. falciparum Indochina, OD700, 1 h, primary screen (AID 1154). Conditions: P. falciparum Indochina infected RBC osmotic lysis, higher = more signal, called active from +8 up or from −8 down.
Assay [4] in a line: plasmodial surface anion channel blockers, osmotic lysis – cell-based, P. falciparum Indochina, OD700, 2 h, primary screen (AID 1155).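 Also: lysis reports solute entry through the parasite surface anion channel PSAC.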 Conditions: P. falciparum Indochina infected erythrocytes, higher = more signal, called active from +8 up or from −8 down.
Assay [5] is described as follows: changes in parasitized red cell lysis, either direction – P. falciparum Indochina, OD700, 3 h, PSAC antagonist project, primary screen (AID 1156). The settings on record: P. falciparum-infected erythrocytes, osmotic lysis, higher = more signal, called active from +8 up or from −8 down.
The nature of assay [6]: plasmodial surface anion channel blockers, osmotic lysis – cell-based, P. falciparum Indochina, OD700, 18 h, primary screen (AID 1157). Conditions: P. falciparum Indochina infected erythrocytes, osmotic lysis OD700, 18 h; higher = more signal, called active from +8 up or from −8 down.
The nature of assay [7]: S6 kinase pathway phospho-S6 level changes – cell-based, A549, cytoblot, luminescence, serum-stimulated, primary screen (AID 1158).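 Also: serum-stimulated A549 lung adenocarcinoma cells; signal is phosphorylated S6 detected by cytoblot immunostaining with HRP secondary.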 Conditions: 5 h, higher = more signal.
Assay [8] concerns the target NADPH oxidase 2 (Homo sapiens) (UniProt P04839). In words: compounds shifting NOX2 Amplex Red fluorescence – cell-based, HEK293-NOX2, PMA-stimulated, NOX inhibitor project, primary screen (AID 1159). Also: test concentration not given here. The settings on record: 45 min, higher = more signal, called active from +8 up or from −8 down.
Assay [9] deals with NADPH oxidase 4 (Homo sapiens) (UniProt Q9NPH5). As to the kind of experiment: compounds shifting NOX4 Amplex Red fluorescence – cell-based, HEK293-NOX4, tetracycline-induced, NOX inhibitor project, primary screen (AID 1160). Conditions: HEK293-NOX4, Amplex Red H2O2 fluorescence, 45 min; higher = more signal, called active from +8 up or from −8 down.
Chain of NADPH oxidase 4 (Homo sapiens) (Q9NPH5 whole entry, looked up): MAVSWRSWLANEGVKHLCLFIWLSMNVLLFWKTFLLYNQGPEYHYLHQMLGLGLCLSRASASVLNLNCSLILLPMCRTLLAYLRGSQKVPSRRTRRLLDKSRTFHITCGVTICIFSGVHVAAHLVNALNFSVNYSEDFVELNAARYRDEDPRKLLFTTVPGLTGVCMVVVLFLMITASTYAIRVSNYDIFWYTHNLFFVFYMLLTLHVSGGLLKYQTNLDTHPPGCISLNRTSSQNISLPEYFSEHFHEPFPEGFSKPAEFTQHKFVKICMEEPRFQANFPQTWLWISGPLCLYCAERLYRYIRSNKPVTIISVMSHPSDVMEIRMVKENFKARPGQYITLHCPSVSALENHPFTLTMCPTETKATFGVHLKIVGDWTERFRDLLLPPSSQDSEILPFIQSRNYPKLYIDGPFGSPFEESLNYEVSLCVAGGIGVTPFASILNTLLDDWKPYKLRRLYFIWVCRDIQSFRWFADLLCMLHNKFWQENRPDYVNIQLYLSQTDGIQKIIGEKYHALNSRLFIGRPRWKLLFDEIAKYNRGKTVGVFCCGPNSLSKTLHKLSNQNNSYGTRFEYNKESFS
The target of assay [10] is NADPH oxidase 5 (Homo sapiens) (UniProt Q96PH1). In words: compounds shifting NOX5 Amplex Red fluorescence – cell-based, HEK293-NOX5, NOX inhibitor project, primary screen (AID 1161). The settings on record: HEK293-NOX5, ionomycin, 45 min, higher = more signal.
Chain of NADPH oxidase 5 (Homo sapiens) (Q96PH1 whole entry, looked up): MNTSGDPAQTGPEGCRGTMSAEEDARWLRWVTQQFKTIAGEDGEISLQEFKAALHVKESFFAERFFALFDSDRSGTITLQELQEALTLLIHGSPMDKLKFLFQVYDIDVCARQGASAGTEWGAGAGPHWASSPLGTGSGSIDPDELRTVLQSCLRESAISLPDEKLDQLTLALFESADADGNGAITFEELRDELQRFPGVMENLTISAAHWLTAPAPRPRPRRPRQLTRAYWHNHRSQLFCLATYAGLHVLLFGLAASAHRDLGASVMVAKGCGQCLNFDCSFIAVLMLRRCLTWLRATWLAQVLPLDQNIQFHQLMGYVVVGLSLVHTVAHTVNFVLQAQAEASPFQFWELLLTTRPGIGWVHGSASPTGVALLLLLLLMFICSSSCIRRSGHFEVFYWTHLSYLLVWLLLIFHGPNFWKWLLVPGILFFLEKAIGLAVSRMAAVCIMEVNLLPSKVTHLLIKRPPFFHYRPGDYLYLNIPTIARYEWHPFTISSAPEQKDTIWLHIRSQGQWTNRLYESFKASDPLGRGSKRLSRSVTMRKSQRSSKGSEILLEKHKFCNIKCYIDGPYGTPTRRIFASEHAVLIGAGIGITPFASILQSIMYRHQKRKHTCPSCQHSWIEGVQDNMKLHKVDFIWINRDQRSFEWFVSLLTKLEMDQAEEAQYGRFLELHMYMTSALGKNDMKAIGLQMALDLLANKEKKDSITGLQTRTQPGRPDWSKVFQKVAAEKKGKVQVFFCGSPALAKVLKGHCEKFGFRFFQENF

Chain of NADPH oxidase 2 (Homo sapiens) (P04839 whole entry, looked up): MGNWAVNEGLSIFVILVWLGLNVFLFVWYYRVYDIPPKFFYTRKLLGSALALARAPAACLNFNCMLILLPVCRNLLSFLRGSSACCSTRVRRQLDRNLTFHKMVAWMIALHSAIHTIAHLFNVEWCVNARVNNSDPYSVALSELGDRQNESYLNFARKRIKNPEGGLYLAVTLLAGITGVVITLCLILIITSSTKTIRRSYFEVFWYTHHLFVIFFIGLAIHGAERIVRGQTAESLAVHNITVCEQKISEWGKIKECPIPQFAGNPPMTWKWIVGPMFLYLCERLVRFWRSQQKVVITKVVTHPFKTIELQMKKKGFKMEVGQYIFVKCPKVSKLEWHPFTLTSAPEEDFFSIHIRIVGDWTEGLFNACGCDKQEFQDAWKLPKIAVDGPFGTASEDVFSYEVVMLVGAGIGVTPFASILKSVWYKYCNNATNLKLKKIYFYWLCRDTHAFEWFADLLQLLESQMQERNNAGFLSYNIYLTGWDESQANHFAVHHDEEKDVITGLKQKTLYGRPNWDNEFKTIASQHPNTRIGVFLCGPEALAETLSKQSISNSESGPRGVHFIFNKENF

Regarding `C=CCC(OC(C)=O)[C@@H]1[C@@H](N(Cc2ccc(-c3ccccc3)cc2)C(=O)c2ccc(C)cc2)c2cc(OCCCO)ccc2N1C(=O)c1ccc2ccccc2n1` (stereo not given in full), the z-score was 2.95 (inactive) in [1]; 0.225 (inactive) in assay [3]; -0.883 (inactive) in assay [4]; -1.19 (inactive) in [5]; -1.06 (inactive) in [6]; 1.56 in assay [7]. Besides, the values for the z-score in assay [8], in assay [9] and in assay [10] were -0.0121 (inactive), 0.729 (inactive) and 1.92, respectively. Besides, the composite z-score in assay [2] was determined as 0.175.

Consider `COc1ccccc1CN1C(=O)c2ccccc2[C@](Cc2ccccc2I)(C(=O)NCc2ccccc2)[C@@H]1c1ccc(CO)cc1`, for which the z-score is -0.0738 (inactive) in assay [1]; 2.14 (inactive) in [3]; -0.0098 (inactive) in assay [4]; 0.826 (inactive) in assay [5]; -0.308 (inactive) in assay [6]; -0.266 in assay [7]. The z-score is 0.102 (inactive) in assay [8], 0.377 (inactive) in [9] and 1.34 in [10]. Also, the composite z-score in assay [2] came to 0.183.

Turning to `COc1ccccc1CN1C(=O)c2ccccc2[C@](Cc2ccccc2I)(C(=O)NC2CC2)[C@@H]1c1ccc(CO)cc1`, the z-score in assay [1] is 0.203 (inactive); in assay [3] it was 11.4 (active); in [4], 1.35 (inactive); in [5], 2.38 (inactive); in assay [6], 0.99 (inactive); in assay [7], -0.154. For the same compound, the z-score in assay [8] was -0.975 (inactive); in assay [9] it was -0.89 (inactive); in assay [10] it was -2.08. In addition, in [2], the composite z-score was -0.25.

Regarding `O=S(=O)(NCCCO)c1ccc(Br)cc1`, the z-score in assay [1] was 0.949 (inactive); in assay [3], 0.168 (inactive); in assay [4], -0.852 (inactive); in assay [5], -1.21 (inactive); in [6], -1.71 (inactive); in assay [7], 0.679. Also, the z-score in assay [8] is -1.2 (inactive); in [9] it was -0.0431 (inactive); in assay [10], 0.102. In [2], this compound displayed a composite z-score of 0.103.

With `CC(c1ccccc1)C(O)C1C=CC2C(=O)N(c3ccccc3)C(=O)C2N1Nc1ccccc1F` (stereo not given), the z-score is 0.207 (inactive) in assay [1]; 0.784 (inactive) in assay [3]; -0.11 (inactive) in assay [4]; -0.597 (inactive) in assay [5]; -0.865 (inactive) in [6]; 0.0297 in assay [7]. Further, the values for the z-score in assay [8], in assay [9] and in [10] were -0.652 (inactive), -0.714 (inactive) and 0.381, respectively. This compound also displayed a composite z-score in assay [2] of 0.0146.

For `C=CCOC(=O)[C@H]1[C@@H]2C(=O)O[C@@H](c3ccccc3)[C@@H](c3ccccc3)N2[C@@H](c2ccc(OCCOC(=O)[C@H]3C[C@H]4C(=O)N[C@@H](CCCC[N+](C)(C)C)C(=O)N4[C@H]3c3ccc(O)cc3)cc2)[C@]12C(=O)Nc1ccccc12`, the z-score in assay [1] was 0.0787 (inactive); in assay [3], -2.12 (inactive); in assay [4], -1.12 (inactive); in assay [5] it was 0.857 (inactive); in assay [6], -1.95 (inactive); in assay [7] it was -0.327. For the same compound, the z-score in assay [8] is 2.39 (inactive); in assay [9], 0.928 (inactive); in [10], 0.96. Moreover, the composite z-score in assay [2] stood at 0.206.

Turning to `CN1C(=O)C2C(C1=O)C1C=C(c3ccc(CO)cc3)C2C(C2CC2)N1Cc1sc2ccccc2c1Cl` (stereo not given), the z-score in assay [1] is 0.743 (inactive); in assay [3] it was 20.7 (active); in [4] it was 5.75 (inactive); in [5] it was 0.713 (inactive); in [6] it was 1.82 (inactive); in assay [7], 0.0504. Further, the results for the z-score in [8], in assay [9] and in [10] were -3.97 (inactive), -0.852 (inactive) and -3.7, respectively. In [2], this compound displayed a composite z-score of 0.146.

For `C=CCC(OC(C)=O)[C@@H]1[C@@H](N(Cc2ccc(-c3ccccc3)cc2)C(=O)c2ccc(C)cc2)c2cc(OCCCO)ccc2N1C(=O)Cc1ccc(OC)cc1` (stereo not given in full), the z-score in assay [1] was 2.25 (inactive); in assay [3], 0.398 (inactive); in [4], -1.46 (inactive); in assay [5], -0.774 (inactive); in assay [6], -1.43 (inactive); in assay [7] it was 1.52. The z-score in assay [8] was -0.137 (inactive); in [9], 1.01 (inactive); in assay [10] it was 2.57. In assay [2], this compound yielded a composite z-score of -0.0937.

On to `COCCOC(=O)N1C(=O)[C@@]2(c3ccccc31)[C@H](c1ccc(O)cc1)N1[C@H](c3ccccc3)[C@H](c3ccccc3)OC(=O)[C@H]1[C@@H]2C(N)=O`, for which the z-score in [1] was 0.0672 (inactive); in [3], 2 (inactive); in [4] it was 1.18 (inactive); in assay [5], 1.34 (inactive); in assay [6] it was 0.44 (inactive); in assay [7] it was -0.0639. Moreover, the values for the z-score in [8], in assay [9] and in assay [10] were -0.198 (inactive), -0.747 (inactive) and -0.0275, respectively. The composite z-score in [2] is -0.379.

Regarding `CC(C)NC(=O)[C@@]1(c2ccc([N+](=O)[O-])cc2)CC(=O)N(C(C)C)[C@@H]1c1ccc(CO)cc1`, the z-score in [1] was 1.58 (inactive); in [3], 1.93 (inactive); in assay [4], -0.672 (inactive); in assay [5], -0.641 (inactive); in assay [6], -0.945 (inactive); in assay [7] it was 1.31. For the same compound, the z-score in assay [8] is -0.379 (inactive); in [9], 0.354 (inactive); in assay [10], 0.0654. Further, the composite z-score in assay [2] was -0.82.

Take `O=C1C[C@@](C(=O)O)(c2ccc([N+](=O)[O-])cc2)[C@@H](c2ccc(CO)cc2I)N1CC12CC3CC(CC(C3)C1)C2`: the z-score is -0.455 (inactive) in [1]; 27.4 (active) in assay [3]; 22.3 (active) in assay [4]; 3.79 (inactive) in assay [5]; 2.73 (inactive) in assay [6]; -0.429 in assay [7]. Moreover, the figures for the z-score in assay [8], in [9] and in [10] were 1.11 (inactive), -0.681 (inactive) and 1.72, respectively. Moreover, the composite z-score in assay [2] was determined as 0.271.

`COc1ccc(C#Cc2ccc3c(c2)[C@]2(C(=O)N3)[C@H](c3ccc(OCCO)cc3)N3[C@H](c4ccccc4)[C@H](c4ccccc4)OC(=O)[C@H]3[C@@H]2C(=O)Nc2nc3ccccc3s2)cc1`: the z-score was 1.84 (inactive) in [1]; 2.24 (inactive) in assay [3]; 2.11 (inactive) in assay [4]; 2.04 (inactive) in [5]; 1.94 (inactive) in [6]; 0.418 in assay [7]. Further, the z-score in assay [8] was 1.7 (inactive); in assay [9] it was 0.74 (inactive); in [10], 0.177. In addition, the composite z-score in assay [2] turned out to be 0.547.
